This note sets out measurements from ChEMBL document CHEMBL1157539, “Thousands of chemical starting points for antimalarial lead identification” (Nature, 2010).

What all share (type): functional
Experiment [1] relates to Plasmodium falciparum. As to the kind of experiment: GSK_TCMDC: Inhibition of Plasmodium falciparum 3D7 in whole red blood cells, using parasite LDH activity as an index of growth. Test compounds present at 2uM.
In experiment [2] the test system is Plasmodium falciparum. As to the kind of experiment: GSK_TCMDC: Inhibition of Plasmodium falciparum Dd2 in whole red blood cells, using parasite LDH activity as an index of growth. Test compounds present at 2uM.
Experiment [3] relates to HepG2. As to the kind of experiment: GSK_TCMDC: Percent inhibition of human HepG2 cell line. Test compounds present at 10uM.

Regarding `CCN(CCCN1CCCCC1)c1cc(C)nc(Nc2ccc(C(F)(F)F)cc2)n1.O=C(O)C(F)(F)F`, the Inhibition in experiment [1] was determined as 100%; in experiment [2] it was 99%; in experiment [3], 26%.
Taken in the same sequence, the figures for `COC(=O)Cn1c(C2CCN(CC3CCC(NC(=O)/C=C/c4ccc(Cl)c(Cl)c4)CC3)CC2)nc2ccccc21` (stereo unspecified) were 95%, 17% and 12%.
Consider `N#Cc1cccc(C(=O)Nc2ccc(-c3cccc(CN4CCCC4)c3)cc2)c1.O=C(O)C(F)(F)F`, for which the Inhibition stood at 100% in experiment [1], 79% in experiment [2] and 15% in experiment [3].
Taken in the same sequence, the figures for `O=C(Nc1ccc(Cl)c(Cl)c1)Nc1ccccc1N1CCNCC1.O=C(O)C(F)(F)F` were 100%, 22% and 17%.
Taken in the same sequence, the figures for `NCC1CCCN1Cc1ccc(-c2cccc(-c3nc4cc(F)ccc4[nH]3)c2)cc1.O=C(O)C(F)(F)F` (stereo unspecified) were 100%, 31% and 38%.
Taken in the same sequence, the figures for `O=C(CNCC1CCCCC1)Nc1cc(C(F)(F)F)ccc1Cl` were 86%, 67% and 1%.
Consider `COC(=O)c1ccc(-c2ccc(-c3cccnc3)cc2C)cc1`, for which the Inhibition came out at 100% in experiment [1], 98% in experiment [2] and 81% in experiment [3].
Taken in the same sequence, the figures for `Cc1cc(N[C@@H](CC(C)C)C(=O)NCc2cccs2)nc(NCCc2cccs2)n1.O=C(O)C(F)(F)F` were 92%, 13% and 0%.
As for `CCOC(=O)c1ccc(NC(=O)Nc2cccc(-c3ccc(-c4nc5cc(F)ccc5[nH]4)cc3)c2)cc1`, the Inhibition is on record as 100% in experiment [1], 97% in experiment [2] and 40% in experiment [3].
Take `COc1cccc(Nc2c(C(N)=O)cnc3ccc(-c4ccc([S+](C)[O-])cc4)cc23)c1.O=C(O)C(F)(F)F` (stereo unspecified): the Inhibition in experiment [1] is given as 96%; in experiment [2] it was 100%; in experiment [3] it was 0%.
Taken in the same sequence, the figures for `O=C(O)C(F)(F)F.O=S(=O)(/C=C/c1ccccc1)N(Cc1ccc(-c2ccc(CNCCc3ccccn3)cc2)cc1)CC1CCCCN1` (stereo unspecified) were 100%, 97% and 46%.
Taken in the same sequence, the figures for `O=C(O)C(F)(F)F.Oc1ccc(CCNc2nc(NCCCOc3cc(CN4CCCCC4)ccc3F)nc(N3CCNCC3)n2)cc1` were 100%, 0% and 30%.
For `CC(C)(C)c1ccc(CN2CCC(CNC(=O)c3cc(-c4ccccc4)nc4ccccc34)CC2)cc1`, the Inhibition in experiment [1] is listed as 89%; in experiment [2], 36%; in experiment [3] it was 33%.
Taken in the same sequence, the figures for `CS(=O)(=O)CCNCc1ccc(-c2ccc3ncnc(Nc4ccc(OCc5ccccc5)c(Cl)c4)c3c2)o1.Cl` [GW574783B] were 100%, 76% and 4%.
Taken in the same sequence, the figures for `N#Cc1ccc(N2CCN(Cc3cccc(-c4ccc(-c5nc6ccccc6[nH]5)cc4)c3)CC2)nc1.O=C(O)C(F)(F)F` were 89%, 40% and 45%.
Taken in the same sequence, the figures for `O=C(Nc1cn(-c2ccc(OCc3cccc(F)c3)c(Cl)c2)c2ncncc12)c1ccncc1` were 100%, 81% and 13%.
In the case of `COc1cccc(Nc2nc(C)cc(NC3CCCC3)n2)c1`, the results for the Inhibition in experiment [1], in experiment [2] and in experiment [3] were 100%, 79% and 41%, respectively.
For the molecule `CC(C)(C)c1ccc(CN(C[C@@H](O)CNS(=O)(=O)c2cc(Cl)cc(Cl)c2)C(C)(C)C)cc1.Cl`, the Inhibition was 98% in experiment [1], 94% in experiment [2] and 74% in experiment [3].
As for `COc1ccc2nccc(N3CCC(SCCNCc4ccc5c(n4)NC(=O)CO5)C3)c2n1.Cl` (stereo unspecified), the Inhibition in experiment [1] was determined as 100%; in experiment [2] it was 9%; in experiment [3], 30%.
Turning to `COc1ccc2[nH]c(C)cc(=NN=Cc3ccccc3F)c2c1`, the Inhibition in experiment [1] came out at 100%; in experiment [2], 100%; in experiment [3], 3%.
In the case of `CCN1CCC(N(Cc2ccc(-c3ccc(C(F)(F)F)cc3)cc2)C(=O)Cn2c(CCc3cccc(F)c3F)cc(=O)c3c2CCC3)CC1.O=C(O)C(O)C(O)C(=O)O`, the Inhibition is 89% in experiment [1], 85% in experiment [2] and 49% in experiment [3].
Regarding `Cc1cc(C(=O)N[C@H]2CCN(Cc3ccc(OCCCN(C)C)cc3)C2)ccc1Br.O=C(O)C(F)(F)F`, the Inhibition worked out at 97% in experiment [1], 62% in experiment [2] and 88% in experiment [3].
In the case of `CN1CCCN(Cc2ccc(-c3ccc(NC(=O)c4ccc(Cl)cc4)cc3)cc2)CC1.O=C(O)C(F)(F)F`, the values for the Inhibition in experiment [1], in experiment [2] and in experiment [3] were 96%, 67% and 58%, respectively.
Taken in the same sequence, the figures for `COc1cc(Nc2ccnc3cc(-c4ccccn4)ccc23)cc(OC)c1OC.Cl` were 91%, 0% and 0%.
Regarding `Cc1cc(C(=O)CN2C(=O)NC3(CCCc4ccccc43)C2=O)c(C)n1Cc1ccc(F)cc1` (stereo unspecified), the Inhibition in experiment [1] is reported as 92%; in experiment [2], 53%; in experiment [3], 4%.
For `CC(C)C1=NC(=O)c2cc([N+](=O)[O-])ccc2CN1`, the figures for the Inhibition in experiment [1], in experiment [2] and in experiment [3] were 98%, 0% and 6%, respectively.
Taken in the same sequence, the figures for `Cl.Clc1cc(Br)ccc1-c1ccc(CNCC2CCNCC2)o1` were 96%, 39% and 100%.

By Inhibition is commonly meant how much of the control response was suppressed. Low values mean little suppression, high ones strong suppression.
